FXN GAA850 act = FXN promoter activators, primary screen, cell-based, luciferase luminescence, HEK293 lucGAA850; HEK293 lucGAA850 FXN promoter luciferase reporter, 24 h; percent of 10 µM SAHA response; activation, % at 6 µM; 360,000 tested, 0.56% active; AID 540364, 2011;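 active means activation above the average of all compounds screened plus 3 SD, cutoff fixed separately per campaign, cut at about 7.5% in these data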;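 further: 0% = DMSO wells and 100% = 10 µM SAHA wells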
Wnt bcat act = Wnt/beta-catenin pathway activators, primary screen, cell-based, plate reader, single point; Wnt/beta-catenin reporter cell assay, activator; activation, % at 9.35 µM; 300,000 tested, 1.2% active; AID 743398, 2014; in the data active means activation above about 30%, passing the limit was not always enough; inconclusive means no clear call, values can overlap the other calls;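 further: 0% = neutral control wells and 100% = positive control wells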
esBAF inh = Bmi1 luciferase reporter increase in mESCs, primary screen, esBAF inhibitor project, mouse ES cells, Bmi1 luciferase knock-in, single point; 24 h; 100% = twice the neutral-well signal; reporter increase, % at 12.5 µM; 350,000 tested, 2% active; in the data active means activation above about 40%; inconclusive means no clear call, values can overlap the other calls;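 further: 0% = median of the plate's neutral control wells and 100% = double that signal; a rise in the Bmi1 reporter signal indicates esBAF inhibition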
MITF TRPM1 HTS = activators of MITF-driven TRPM1 promoter reporter, primary screen, cell-based, SK-MEL-5, luciferase, single point; SK-MEL-5 TRPM1-promoter luciferase, 24 h; % of positive control, neutral wells = 0; activation, % at 12.5 µM; 300,000 tested, 0.75% active; AID 588334, 2011;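 active means mean activation of at least 80% with every replicate also reaching 80%; inconclusive means mean reaches 80% but some replicate falls short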;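 further: 0% = neutral control wells and 100% = parthenolide positive control wells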
esBAF Ring1 qPCR = Ring1 mRNA increase in mouse ESCs, confirmation, esBAF inhibitor project, cell-based, mouse ESC, RT-qPCR, cherry-pick | shares compounds with esBAF inh | mouse ESC E14, Ring1 mRNA RT-qPCR fold change | fold change at 33 µM | 550 tested, under 10 active | AID 743176, 2013;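 active means Ring1 gene expression raised more than 2-fold over untreated cells in both replicates at either tested dose; inconclusive means only one replicate above 2-fold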;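 further: Ring1 transcript normalised to actin housekeeping signal by TaqMan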
Fgf4 repress = Fgf4 mRNA decrease in mouse ESCs, confirmation, esBAF inhibitor project, cell-based, mouse ESC, RT-qPCR, cherry-pick. 550 tested, 4% active. Fgf4 expression fold change at 33 µM. shares compounds with esBAF inh. mouse ESC E14, Fgf4 mRNA qPCR fold change; hits give low values. AID 743177, 2013;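 active means Fgf4 expression under 0.8 fold of control in both repeat measurements at one or both tested doses; inconclusive means under 0.8 fold in just a single repeat measurement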;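 further: Fgf4 transcript normalised to actin in duplex TaqMan qPCR; cells exposed to compound for 24 h before lysis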
Bmi1 derepress = esBAF inhibition via Bmi1 de-repression, confirmation, cell-based, RT-qPCR, mouse ESC, single point, cherry-pick. shares compounds with esBAF inh. mouse ESE14 ES cells, Bmi1 mRNA qPCR fold; hits give high values. fold change at 33 µM. 550 tested, under 10 active. AID 743180, 2013;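 active means Bmi1 expression fold change above 6 at either tested concentration, seen in replicate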;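 further: higher fold means more Bmi1 de-repression and stronger esBAF inhibition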
A549 tox SP = A549 cell cytotoxicity, cytotoxicity control, plate reader, single point, cherry-pick. cell viability change % (negative = cytotoxic), % at 25 µM, hits read low. shares compounds with esBAF inh. 550 tested, under 10 active. AID 743188, 2013; call rule not given here
HepG2 cytotox SP = HepG2 cell cytotoxicity, cytotoxicity control, plate reader, single point, cherry-pick; shares compounds with esBAF inh; hits give low values; activity change, negative = inhibition, % at 25 µM; 550 tested, 4% active; AID 743189, 2013; in the data active means activity change below about -50%
HEK293 tox SP = HEK293 cell cytotoxicity, cytotoxicity control, plate reader, single point, cherry-pick | 550 tested, 3% active | AID 743190, 2013 | shares compounds with esBAF inh | activity change, negative = inhibition, % at 25 µM, hits read low; in the data active means activity change below about -38%, passing the limit was not always enough
* hit, by the source's call; ? = inconclusive; . = no result shown. This is a sample that favours compounds with a hit; in the whole collection about 2.8% have one here.

SMILES	FXN GAA850 act	Wnt bcat act	esBAF inh	MITF TRPM1 HTS	esBAF Ring1 qPCR	Fgf4 repress	Bmi1 derepress	A549 tox SP	HepG2 cytotox SP	HEK293 tox SP
Cc1ccc(S(=O)(=O)Nc2ccc3c(c2)CC(=O)N([C@@H](C)CO)C[C@H](C)[C@H](CN(C)Cc2ccc(C(=O)O)cc2)O3)cc1	.	.	-1	.	.	.	.	.	.	.
COc1cccc(N(C(=O)c2cccs2)c2nc3ccccc3s2)c1	5	.	59*	65	1.4	0.97	2.9	-1	-10	-13
Cc1cc2nc(-c3cccc(NC(=O)c4ccc(Br)o4)c3)oc2cc1C	3	.	9	2	.	.	.	.	.	.
CSc1ccc(-c2nnn(Cc3ccc(Br)cc3)n2)cc1	1	2	31	.	.	.	.	.	.	.
CCC(=O)Nc1ccc2c(c1)C(=O)N(C)C[C@H](OC)[C@H](C)CN(Cc1cccc(F)c1)[C@@H](C)CO2	.	.	-5	.	.	.	.	.	.	.
CC1CCc2c(sc(NC(=O)c3cccn3C)c2C(N)=O)C1 (configuration not stated)	1	8	71*	37	1.1	1	1.5	-11	-17	-19
CC(=O)N1[C@@H]2Cn3c(cccc3=O)[C@H]1[C@@H](C(=O)NCc1ccc(F)cc1)[C@@H]2CO	.	.	-3	.	.	.	.	.	.	.
COc1ccc(NC(=O)N(C)C[C@@H]2OCCCC[C@H](C)Oc3ccc(NS(=O)(=O)c4ccc(OC)cc4)cc3C(=O)N([C@H](C)CO)C[C@@H]2C)cc1	.	.	4	.	.	.	.	.	.	.
Cc1cccc(-c2noc(Cc3ccc(Cl)cc3)n2)c1	2	-6	87*	68	1.2	?	1.3	-6	-16	2
COCC(=O)Nc1ccc2c(c1)OC[C@@H](C)N(Cc1cc(F)ccc1F)C[C@@H](C)[C@@H](OC)CN(C)C2=O	.	.	2	.	.	.	.	.	.	.
CCCNC(=O)N1C[C@@H](C)[C@@H](OC)CN(C)C(=O)c2cc(NC(=O)CC)ccc2OC[C@@H]1C	.	.	-2	.	.	.	.	.	.	.
Nc1cc(OCc2ccccc2)ccc1OCc1ccccc1	4	-3	83*	62	1.1	?	1.6	-15	-17	-10
CN(C)c1ccc(C(=O)c2ccccc2)cc1	4	24	58*	73	1.1	?	1.5	-7	4	1
O=C(Nc1ccc(Br)cc1)N1CCc2ccccc2C1	6	20	.	60	.	.	.	.	.	.
OC(c1ccccc1)c1nc(/C=C/c2ccccc2)cs1 (configuration not stated)	2	2	59*	.	1.6	?	1.6	6	-5	-6
COc1ccc(Nc2nc(OC)nc(OC)n2)cc1	4	3	12	17	.	.	.	.	.	.
O=C(NCCS(=O)(=O)NCc1ccccc1Cl)c1ccc2c(c1)OCO2	0	3	7	2	.	.	.	.	.	.
Cc1cc(-c2nnc(-c3cccc(C(F)(F)F)c3)o2)no1	1	19	59*	61	1.2	0.85	1.6	3	-46	-9
Cc1cc(F)ccc1-c1cc(C(=O)Nc2ccc(F)cc2)[nH]n1	4	1	71*	.	1.2	0.89	1.7	-7	3	-7
COc1ccc(Cc2nc(-c3cccc(C)c3)no2)cc1	3	-2	58*	39	1	0.88	1.4	-7	-14	-2
CCc1c(C(=O)OCc2ccccc2)[nH]c(C)c1C	5	0	53*	59	1	0.89	2.2	-5	-25	-6
Cc1cc(C)c2c(N)c(C(=O)Nc3ccccc3Br)sc2n1	6	12	61*	73	1.3	0.94	1.9	7	-14	8
CCCC(=O)N1CCN(c2nc3ccc(Br)cc3s2)CC1	4	0	66*	67	0.96	0.89	1.4	-6	-14	-34
COc1ccc(-c2csc(C(O)c3cccc(OC)c3)n2)cc1 (configuration not stated)	2	2	11	.	.	.	.	.	.	.
O=C1N=C(N2CCCCC2)S/C1=C\c1ccccc1F	5	9	57*	.	1.4	?	1.7	4	-8	-4
SMILES	FXN GAA850 act	Wnt bcat act	esBAF inh	MITF TRPM1 HTS	esBAF Ring1 qPCR	Fgf4 repress	Bmi1 derepress	A549 tox SP	HepG2 cytotox SP	HEK293 tox SP
NNC(=O)c1nc2ccccc2s1	2	-1	68*	.	1.2	0.83	1.7	-5	-48	-10
COc1ccccc1Nc1nc(-c2sc(NC(=O)c3ccccc3)nc2C)cs1	1	2	16	3	.	.	.	.	.	.
Nc1nc(SCc2ccccc2)cc(SCc2ccccc2)n1	6	39*	65*	54	1.1	1.1	1.7	-12	1	-4
Clc1ccc(N/N=C/c2cccnc2)cc1	5	.	70*	?	1.1	0.96	1.8	0	-11	-12
CCNC(=O)c1ccc(NS(=O)(=O)c2ccc3[nH]c(=O)[nH]c3c2)cc1	1	-4	.	4	.	.	.	.	.	.
O=C(N=C1SCC(=O)N1c1ccccc1Cl)c1ccco1	5	1	23	67	.	.	.	.	.	.
C[C@H](O)C#Cc1cnc2c(c1)C(=O)N([C@@H](C)CO)C[C@H](C)[C@@H](CN(C)C(=O)CC1CC1)O2	.	.	4	.	.	.	.	.	.	.
C[C@@H]1CN([C@@H](C)CO)C(=O)c2cc(NC(=O)C3CC3)ccc2O[C@@H]1CN(C)Cc1ccc(C(F)(F)F)cc1	.	.	-7	.	.	.	.	.	.	.
O=C1NC(=Nc2ccccc2)S/C1=C\c1cccn1-c1ccccc1	2	.	67*	21	2.6*	0.44*	11*	-10	14	-43
COc1ccc(NC(=O)Nc2ccc3c(c2)C(=O)N([C@H](C)CO)C[C@H](C)[C@H](CN(C)Cc2ccc4c(c2)OCO4)O3)cc1	.	.	-1	.	.	.	.	.	.	.
CC(C)NC(=O)N[C@@H]1CC[C@H](CCNS(=O)(=O)c2ccc(Cl)cc2)O[C@@H]1CO	.	.	1	.	.	.	.	.	.	.
Cc1ccc(NC(=O)c2ccnc(C(C)(C)C)c2)cc1	2	18	71*	.	1.2	0.93	1.6	1	-47	-13

Assay outcomes: PubChem, several laboratories
